Laboratory results reported in PubChem BioAssay (EPA / NIEHS).
The source made the active and inactive calls. Rule for the calls: active = hit-call score of the fitted dose curve at least 0.9, where 1 is the maximum; inactive = score below 0.9.

Experiment: APR_HepG2_NuclearSize_72hr: Apredica 72-hour HepG2 Assay for Nuclear Size (AID 2282925)
Settings: high-content imaging, actives raise or lower the signal
In short: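 Compounds (0.39–200 uM, final DMSO 0.5%) were applied to HepG2 for 72 hr. Cells were then formaldehyde-fixed, permeabilized and labelled with Hoechst 33342. Nuclear diameter was quantified from six images per well.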

SMILES	outcome
CN1COCN(Cc2cnc(Cl)s2)C1=N[N+](=O)[O-]	inactive
O=C(O)c1cc(Oc2ccc(C(F)(F)F)cc2Cl)ccc1[N+](=O)[O-]	inactive
Nc1c(Cl)cc([N+](=O)[O-])cc1Cl	inactive
CSc1nc(NC(C)C)nc(NC(C)C)n1	inactive
COP(=O)(NC(C)=O)SC (stereo unspecified)	inactive
CCOP(=S)(OCC)OC(Cl)C(Cl)(Cl)Cl (stereo unspecified)	inactive
COc1cc(OC)nc(Sc2cccc(Cl)c2C(=O)O)n1	inactive
CC1=NNC(=O)N(/N=C/c2cccnc2)C1	inactive
CCC(=O)Nc1ccc(Cl)c(Cl)c1	inactive
COc1cccc(C(=O)NN(C(=O)c2cc(C)cc(C)c2)C(C)(C)C)c1C	inactive
CCCSP(=O)(OCC)Oc1ccc(Br)cc1Cl (stereo unspecified)	inactive
COc1ccc(C(=CC(=O)N2CCOCC2)c2ccc(Cl)cc2)cc1OC	inactive
S=C1NCCN1	inactive
CC(C)[C@H](C(=O)O[C@H](C#N)c1cccc(Oc2ccccc2)c1)c1ccc(Cl)cc1	inactive
CCOP(=S)(OCC)Oc1ccc([N+](=O)[O-])cc1	inactive
Nc1nc(N)nc(NC2CC2)n1	inactive
CCCSP(=O)(OCC)SCCC	inactive
FC(F)C(F)(F)OCC(Cn1cncn1)c1ccc(Cl)cc1Cl (stereo unspecified)	inactive

SMILES	outcome
CC1(C(=O)Nc2ccc(O)c(Cl)c2Cl)CCCCC1	inactive
CN(C)[C@@H]1C(=O)C(C(N)=O)=C(O)[C@@]2(O)C(=O)C3=C(O)c4c(O)cccc4[C@@](C)(O)[C@H]3[C@H](O)[C@@H]12	inactive
CNC(=O)Oc1cccc2c1OC(C)(C)O2	inactive
CSC1=N[C@@](C)(c2ccccc2)C(=O)N1Nc1ccccc1	inactive
CC(C)=CC1C(C(=O)OCN2C(=O)C3=C(CCCC3)C2=O)C1(C)C (stereo unspecified)	inactive
CC[C@H](C)[C@H]1O[C@]2(C=C[C@@H]1C)C[C@@H]1C[C@@H](C/C=C(\C)[C@@H](O[C@H]3C[C@H](OC)[C@@H](O[C@H]4C[C@H](OC)[C@@H](NC)[C@H](C)O4)[C@H](C)O3)[C@@H](C)/C=C/C=C3\CO[C@@H]4[C@H](O)C(C)=C[C@@H](C(=O)O1)[C@]34O)O2	inactive
N#CSCSC#N	inactive
COP(=O)(OC)C(O)C(Cl)(Cl)Cl (stereo unspecified)	inactive
Cc1ccn2nc(S(=O)(=O)Nc3c(F)cccc3F)nc2n1	inactive
CCC(CC)Nc1c([N+](=O)[O-])cc(C)c(C)c1[N+](=O)[O-]	inactive
CCCCOC(=O)c1ccccc1C(=O)O	inactive
CCCOc1nn(C(=O)NS(=O)(=O)c2ccccc2C(=O)OC)c(=O)n1C	inactive
C[N+]1(C)CCCCC1	inactive
CC(C)N(C(=O)SCC(Cl)=C(Cl)Cl)C(C)C	inactive
CCOP(=S)(OCC)Oc1ccc2c(C)c(Cl)c(=O)oc2c1	inactive
CCc1cccc(CC)c1N(COC)C(=O)CCl	inactive
CCOC(=O)COc1cc(-c2nn(C)c(OC(F)F)c2Cl)c(F)cc1Cl	inactive
CCOP(=O)(OCC)Oc1cc(C)nc(C(C)C)n1	inactive
